# Screening results as filed in PubChem.
# MCF10A rerep – A quantitative high throughput screen for small molecules that induce DNA re-replication in MCF 10a normal breast cells; MCF 10A DNA re-replication, Hoechst nuclear intensity, 48 h; Potency, µM (top dose mostly 46.1 µM), inactives show at the highest dose activity, positive = re-replication, hits mostly activators; 350,000 compounds, 2.9% hits; AID 624296, 2012; note: potency is the fitted concentration of half-maximal effect; % of control where 0% means no effect; nearly all actives have a fitted effect of over 50% in size
# IL1B secr inh – qHTS for Inhibitors of Inflammasome Signaling: IL-1-beta AlphaLISA Primary Screen; THP-1 LPS/ATP IL-1B secretion, AlphaLISA, 16 h; hits give low values; activity change, % at 57.5 µM; 360,000 compounds, 4.7% hits; AID 743279, 2014; in the data active = activity change below about -50%; inconclusive = mostly about -30% to -49%; note: % is set by controls: 0 for no effect and ±100 for the full control effect
#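 THP-1 cells pretreated 1 hr with compounds (up to 57.5 uM final), then stimulated with LPS (250 ng/mL final) plus ATP (1.25 mM final); secreted IL-1B measured by AlphaLISA after 16 hr, decreased signal indicating inhibition.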
# KB-V1 MDR tox – qHTS assay for MDR1-selective chemotherapeutics: Primary screen using the drug-selected MDR subline cells KB-V1; Potency, µM (top dose mostly 46.1 µM), most hits filed as cytotoxic; KB-V1 MDR cells viability, CellTiter-Glo, 72 h; 400,000 compounds, 3.4% hits; note: potency is the fitted concentration of half-maximal effect; % is set by controls: 0 for no effect and ±100 for the full control effect; nearly all actives have a fitted effect of over 60% in size
#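 Compound-treated KB-V1 multidrug-resistant cells, 72 h, 37 degrees C; viability by CellTiter-Glo. Fitted qHTS curves give the values.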
# SW480 rerep – A quantitative high throughput screen for small molecules that induce DNA re-replication in SW480 colon adenocarcinoma cells. AID 624297, 2012. SW480 DNA re-replication, Hoechst DNA content imaging, 48 h. 340,000 compounds, 1.8% hits. Potency, µM (titrated, usually from 46.1 µM), inactives show top-dose re-replication activation, most hits filed as activators; note: potency is the fitted concentration of half-maximal effect; % of control where 0% means no effect; nearly all actives have a fitted effect of over 55% in size
#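 Readout is total intensity of Hoechst-stained nuclei, excited at 405 nm and collected at 500-530 nm. Compound treatment lasted 48 hr at 37 C in 5% CO2 before staining.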
# KB-3-1 cytotox – qHTS assay for MDR1-selective chemotherapeutics: Primary screen using the parental adenocarcinoma cell KB-3-1 | Potency, µM (top dose mostly 46.1 µM), most hits filed as cytotoxic | AID 1347075, 2019 | KB-3-1 viability, CellTiter-Glo ATP luminescence, 72 h | 400,000 compounds, 1.4% hits; note: potency is the fitted concentration of half-maximal effect; % is set by controls: 0 for no effect and ±100 for the full control effect; nearly all actives have a fitted effect of over 60% in size
#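 Cells are dispensed, compounds pinned in, plates held at 37 °C for 72 h, then CellTiter-Glo is added and luminescence read after 10 minutes. Cell line: parental KB-3-1 in phenol-red-free DMEM, 10% FBS.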
# Active calls of the source: *; i = inactive; ? = inconclusive; nt = no result shown; ! = a repeat was not active. This is a sample that favours compounds with a hit; in the whole collection about 9.9% have one here. Unless noted, calls come from the whole dose curve; as a rule, active = well fitted curve in the direction sought with a large enough effect; inconclusive = small, poorly fitted or top-dose-only effect, or another doubt; inactive = no such curve, though single readings can be large; an effect the other way counts as inactive or inconclusive.
SMILES,MCF10A rerep,IL1B secr inh,KB-V1 MDR tox,SW480 rerep,KB-3-1 cytotox
Cc1cc(C)cc(NCCC#N)c1,1%,0,i,-3%,i
Clc1ccc(Nc2nnc(Cc3ccncc3)c3ccccc23)cc1,0%,nt,nt,8%,nt
COc1ccc(CCC(C)NCc2ccccc2OC)cc1 (stereo unspecified),4%,-82*,i,?,i
CC1=C(C(=O)OCc2ccccc2)C(c2ccc3c(c2)OCO3)NC(=O)N1CCCC(=O)O (stereo unspecified),-1%,49,i,-92%,i
Cn1cc(C(=O)NCCc2ccc(Cl)cc2)c(=O)c2cc(S(=O)(=O)N3CCOCC3)ccc21,nt,nt,i,nt,i
Cn1cccc1-c1cc2n(n1)CCC(=O)N2CCCC(=O)NCc1cccc(Cl)c1,nt,nt,i,nt,i
O=C(Nc1ccc2c(c1)OCO2)c1cc(-c2ccc(O)cc2)on1,10µM*,-11,i,?,i
Cc1ccccc1OCC(=O)N1CCC(c2nc3ccccc3s2)CC1,nt,nt,i,nt,i
CCN(CC)CCOc1ccc(Br)cc1,-3%,-19,i,-7%,i
CCCCn1c(SCC(=O)N2CCN(c3ccccc3)CC2)nc2ccsc2c1=O,?,-23,8.2µM*,16%,i
C[C@@H]1C(c2cccc(Cl)c2)=NN(c2ccccc2)[C@H]1C(=O)N1CCOC1=O,?,-78*,i,18µM*,i
COc1ccc(S(=O)(=O)NCCc2ccc(F)cc2)cc1,13%,-6,i,0%,i
Cc1c(NC(=S)/C=C2\N(C)c3ccccc3C2(C)C)c(=O)n(-c2ccccc2)n1C,2%,-7,23µM*,3%,i
COc1ccc(OC)c(-c2nnc3n2N=C(c2ccc(OC(F)F)c(OCC4CC4)c2)CS3)c1,?,nt,?,?,5.8µM*
CCOC(=O)C1=C(N)Oc2cc(O)ccc2C1c1ccccc1 (stereo unspecified),?,84,?,23%,?
CC1(C(=O)O)Oc2cccnc2NC1=O (stereo unspecified),5%,20,i,2%,i
CCOc1ccccc1N1CC(C(=O)NCCOc2ccccc2OC)CC1=O (stereo unspecified),-6%,-1,nt,-2%,nt
Cc1c(Cl)cccc1NC(=O)Cc1ccc([N+](=O)[O-])cc1,0%,7,i,-3%,i
O=C(N/N=C/C(Br)=C/c1ccccc1)c1ccccc1F,?,-65*,i,?,?
COc1ccc(/C=N/Nc2nc(=O)[nH]nc2C)cc1[N+](=O)[O-],-7%,-11,i,3%,i
COc1ccc2cc(/C=C3\SC(=S)NC3=O)c(N3CCOCC3)nc2c1,?,-69*,?,-3%,?
CCN1C[C@@H]2[C@@H]3C(=O)N(C)C(=O)[C@@H]3[C@](CC)(C1=O)N2C(=O)c1ccc(C)cc1,1%,4,i,-10%,i
CCOC(=O)c1ccc(NC(=S)N2CCSC2c2ccc(OC)cc2)cc1 (stereo unspecified),11%,26,18µM*,6%,i
Clc1ccc(N=c2ssnc2Cl)cc1,?,-85*,21µM*,?,21µM*
CCC1(c2ccccc2)NC(=O)N(CC(=O)NCc2ccc(C)cc2)C1=O (stereo unspecified),-1%,-21,i,-2%,i
SMILES,MCF10A rerep,IL1B secr inh,KB-V1 MDR tox,SW480 rerep,KB-3-1 cytotox
O=C(COC(=O)Cc1ccc(S(=O)(=O)N2CCOCC2)s1)Nc1ccccc1Cl,-1%,19,i,-7%,i
COc1ccc(CCNC(=O)CSCc2ccc(Cl)cc2)cc1OC,6%,-7,6.5µM*,-1%,i
CO/N=C(/CN1CCCCC1)c1ccc(Cl)cc1,1%,23,i,0%,i
O=C1c2ccccc2NC(c2ccc3c(c2)OCO3)N1Cc1ccco1 (stereo unspecified),nt,nt,i,nt,i
Cc1cc(C)n(-c2ccc(Cl)c(C(=O)NCc3ccccc3)n2)n1,-9%,54,12µM*,0%,i
COc1cccc(CNc2nc(NCc3ccccc3)nc3ccsc23)c1,nt,-55*,9.2µM*,nt,?
Cc1ccc2nc(SCc3nc4c(cnn4-c4ccccc4)c(=O)[nH]3)[nH]c2c1,?,53,2.3µM*,-2%,2.6µM*
Cc1ccc(S(=O)(=O)N2CCCCC2)cc1NCC(=O)Nc1ccc(Br)cc1F,nt,?,?,nt,3.3µM*
CC(C)c1nc2cc(C(=O)N3CCNC(=O)C3c3cccc(F)c3)ccc2o1 (stereo unspecified),13%,12,i,1%,i
COc1ccc(CCNC(=O)CSCc2ccc([N+](=O)[O-])cc2)cc1OC,-5%,-14,i,-271%,i
CCN(C(=O)COc1ccc(C)cc1OC)c1cccc2ccccc12,14%,-7,12µM*,-3%,i
Cc1ccc(C(=O)CCNc2ccccc2)o1,7.1µM*,-2,i,?,i
COc1ccc(/C=N/Nc2nc(-c3ccc(Cl)cc3)cc(C(F)(F)F)n2)cc1OC,26%,-53*,7.3µM*,-4%,i
O=C(CCl)N=c1sccn1Cc1cccc2ccccc12,?,-102*,?,?,?
COc1ccc2oc3cc(C)[n+]([O-])c(-c4ccc(C)cc4)c3c2c1,16%,-23,5.8µM*,?,?
CC(C)Cn1cnc2c(N)nc3ccccc3c21,?,11,?,0.58µM*!,i
CCOc1ccc(C(C)=O)cc1N1C(=O)C2C3C=CC(C3=C(C)C)C2C1=O (stereo unspecified),-10%,7,16µM*,-9%,i
COc1ccc(-c2csc3ncnc(Nc4ccc(OC)c(OC)c4)c23)cc1,nt,nt,?,nt,i
Cc1ccc(C(CNS(=O)(=O)c2cc(F)ccc2F)N2CCN(C)CC2)cc1 (stereo unspecified),1%,-17,i,1%,i
COc1ccccc1C1(CCNS(=O)(=O)c2ccc(C)cc2)CCOC(C(C)C)C1 (stereo unspecified),?,?,3.7µM*,?,?
C=CCn1c(SCc2ccc(F)cc2)nc2c1c(=O)[nH]c(=O)n2C,-5%,17,i,-21%,i
COc1cccc(/C=N/NC(=O)c2cc3c(OC)cccc3[nH]2)c1OC,?,-20,?,-4%,i
COc1ccc(NC(=O)CSc2nnc(-c3ccccc3Cl)n2Cc2ccco2)c(OC)c1,4%,?,i,15%,i
